High-throughput results (PubChem BioAssay)
Only some compounds are listed: those with a hit (about 6% of all), similar ones and a draw of the others.
D1 potentiator: enhances dopamine response at the human D1 receptor. potentiation, % at 10 µM. hit rate 0.036% among 360,000. P21728. HEK293 TREx D1 cells, calcium flux, dopamine EC20 potentiation. AID 504651; in the data active = potentiation above about 30%; also: 0% is about no effect
Target sequence (P21728 whole entry, looked up): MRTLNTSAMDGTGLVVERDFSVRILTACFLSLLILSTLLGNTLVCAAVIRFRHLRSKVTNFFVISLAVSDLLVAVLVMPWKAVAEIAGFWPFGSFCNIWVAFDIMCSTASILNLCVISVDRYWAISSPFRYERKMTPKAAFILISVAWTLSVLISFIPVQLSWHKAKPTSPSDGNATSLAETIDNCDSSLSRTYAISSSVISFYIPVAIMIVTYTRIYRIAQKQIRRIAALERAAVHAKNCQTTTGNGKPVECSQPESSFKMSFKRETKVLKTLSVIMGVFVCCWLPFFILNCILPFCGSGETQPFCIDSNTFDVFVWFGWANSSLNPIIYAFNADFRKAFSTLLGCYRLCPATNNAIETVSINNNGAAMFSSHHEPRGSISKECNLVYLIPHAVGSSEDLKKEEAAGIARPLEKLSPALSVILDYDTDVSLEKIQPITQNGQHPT
D3 antag: blocks the human D3 dopamine receptor; P35462; D3R cells, DiscoveRx beta-arrestin luminescence, antagonist mode; stronger effect = lower value; max response, negative = inhibition, %; hit rate 2.5% among 360,000; AID 652054; in the data active = max response below about -50%; inconclusive = no clear call, values can overlap the other calls; also: % is scaled to controls: 0 for no effect and ±100 for the full control effect
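Cells expressing the human receptor were seeded at 1500 cells/well, incubated overnight at 37 degrees C in 5% CO2, then exposed to library compounds with dopamine controls for 90 minutes at 37 degrees C before luminescent detection.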
D3 ag: activates the human D3 dopamine receptor; P35462; AID 652048; D3R DiscoveRx beta-arrestin cells, luminescence, 90 min; hit rate 0.58% among 410,000; max activation, %; in the data active = max activation above about 30%; also: 0% is about no effect
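Agonist-mode cell screen: cells plated at 1500/well and incubated overnight at 37 °C, then exposed to library compounds for 90 min at 37 °C. Detection reagent was added for 30–60 min at room temperature, and luminescence was read.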
D1 ag: agonists of human D1 dopamine receptor; P21728; HEK293 T-REx D1 cells, calcium flux, agonist mode; activation, % at 2 µM; hit rate 1% among 360,000; AID 504660; in the data active = activation above about 30%; also: 0% is about no effect
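Inducible HEK293 T-REx D1 cells, force-coupled to calcium signalling, were plated at 4000 cells/well with tetracycline and held overnight at 30 C. After no-wash calcium dye loading, compound-evoked calcium rise over 180 s flagged agonists.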
D1 antagonist: blocks dopamine activation of the human D1 receptor | P21728 | HEK293 TREx D1 cells, calcium flux, dopamine EC80; stronger effect = lower value | activity change, negative = inhibition, % at 10 µM | hit rate 3.2% among 360,000 | AID 504652; in the data active = activity change below about -30%; also: % is scaled to controls: 0 for no effect and ±100 for the full control effect
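After overnight tetracycline induction at 30 C, force-coupled D1 HEK293 cells took up a no-wash calcium dye at room temperature. Compounds were added and monitored 180 s, and the response to EC80 dopamine was then recorded.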
Starred values were filed as active, the others as inactive; ? = inconclusive; · = no result given; ! = not confirmed by another sample.

SMILES	D1 potentiator	D3 antag	D3 ag	D1 ag	D1 antagonist
O=[N+]([O-])c1ccc(O)c(C=Nc2ccc3c(c2)OCCO3)c1	-5.8	-14.4	2.8	19.3	-6.9
N#C/C(=C\c1cccc(Oc2ccccc2)c1)C(=O)N1CCOCC1	2.1	10.4	1.2	0.3	-1.8
O=C(CS(=O)(=O)c1c[nH]c2ccccc12)N1CCCc2ccccc21	-3.4	9.0	-3.9	-2.2	-49.9*
COc1ccc(Cc2c(-c3ccc(Cl)cc3)nc3cc(C)c(Br)c(C)n23)c(C)c1	·	-14.7	3.4	·	·
CCOC(=O)c1ccccc1NC(=O)CN(c1ccccc1OCC)S(C)(=O)=O	2.0	5.2	3.2	2.1	16.1
CCOc1ccc(OCC)c(NC(=O)c2cc(S(=O)(=O)N3CCc4ccccc43)cn2C)c1	-3.4	·	3.8	-0.5	-7.9
CC1CCCC(NC(=O)c2ccc(CNc3c(N4CCCC4)c(=O)c3=O)cc2)C1C (stereo unspecified)	-10.2	-21.3	-1.2	1.2	-32.1*
CCOC(=O)C1=C(C)N=c2s/c(=C/c3ccc(OCC(=O)O)cc3)c(=O)n2C1c1ccc(SC)cc1 (stereo unspecified)	-6.7	·	·	30.4*	-14.6
Nc1sc(Cc2ccccc2)cc1C(=O)c1c(-c2ccccc2)[nH]c2ccccc12	·	-18.1	1.1	·	·
COc1ccc(-n2cnnc2SCc2cnc(-c3ccccc3)s2)cc1	-3.4	-56.1*	-4.7	1.9	0.6
COc1ccc(C)cc1Nc1c2c(nc3ccccc13)CCC2	-9.9	?	-16.6	6.4	-55.0*!
Cc1ccc(CN2CCN(Cc3ccccc3C(F)(F)F)CC2)cc1	-3.6	-72.4*	-28.6	0.1	-6.1
COc1cc2c(cc1N)-c1ccc(N)cc1C2=O	·	-27.7	5.0	·	·
Cc1ccccc1C(=O)OCCN(C)Cc1ccccc1	-4.0	-70.0*	-14.4	4.2	·
O=C(CN1C(=O)/C(=C\c2ccccc2Cl)Sc2ccccc21)NCCCN1CCOCC1	-9.0	-0.1	-16.5	17.0	-1.3
OC[C@@H]1CN(CCN2CCOCC2)C[C@H](n2cnc3c(NC4CCCC4)ncnc32)O1	·	-51.2*	-10.5	·	·
Cc1ccc(S(=O)(=O)N(CC(O)CN2CCCC2)c2ccccc2)cc1 (stereo unspecified)	-5.3	?	-24.6	0.9	-22.2
CC(C)(C)c1ccc(C(=O)NCCOc2ccccc2F)cc1	-3.4	-3.5	-8.8	0.7	8.1
COc1ccc(OCC(O)CN(C2CCCCC2)C2CCCCC2)cc1 (stereo unspecified)	-0.8	-25.9	0.4	-1.1	11.1
NCC1CCC(C(=O)O)CC1 (stereo unspecified)	·	·	4.0	·	·
O=c1cc(COc2ccccc2Cl)nc2scc(-c3ccccc3)n12	-4.4	·	5.1	4.4	-10.3
CC(NC(=O)Cn1ncc(Cl)c(Cl)c1=O)C12CC3CC(CC(C3)C1)C2 (stereo unspecified)	-8.2	-76.7*	-13.6	-1.0	-2.8
CCc1nc2ccc(C(=O)NCCCn3ccnc3)cn2c1N(C)Cc1cc2ccccc2s1	·	16.9	3.1	·	·
Cc1ccccc1C(=O)Nc1ccc(N2CCN(C)CC2)nc1	-4.2	-11.3	-1.0	1.3	7.9
N#C/C(=N\Nc1ccccc1)C(N)=S	-7.0	-24.3	12.0	18.8	-27.1
SMILES	D1 potentiator	D3 antag	D3 ag	D1 ag	D1 antagonist
CS(=O)(=O)N1CCC(C(=O)Nc2cc(Cl)c(Cl)cc2Cl)CC1	0.9	8.0	0.4	5.9	-34.2*
CCNC(=O)NCCCOc1cccc(CN2CCCCC2)c1	·	·	-18.9	·	·
O=[N+]([O-])c1cccc(-c2nc(-c3cccs3)c(-c3cccs3)[nH]2)c1	-8.5	0.0	-12.0	1.7	-35.6*
Cn1cc(S(=O)(=O)c2ccc(Cl)cc2)c(=O)c2cc(F)c(N3CCCC3)cc21	0.8	·	-5.4	-1.9	11.0
CC(C)(C)[C@H]1C=C(C(=O)N2CCOCC2)O[C@@H](OCc2ccc(CO)cc2)C1	2.1	-51.8*	-34.6	-3.3	-21.2
Cc1ccc(CNS(=O)(=O)c2cc(C(=O)Nc3cccc(C(F)(F)F)c3)ccc2F)cc1	-1.4	·	-5.7	11.2	-6.6
Cc1ccc2c(c1)Sc1ccccc1CC2=O	-3.1	-9.2	-8.1	-0.3	-47.5*
COc1ccc(-c2nn(CC(=O)NCc3ccccc3)c3c2cnc2ccc(F)cc23)cc1	-2.5	·	-19.2	3.2	-13.2
CC(C)(C)c1ccc(C(=O)NCCOc2ccccc2)cc1	-3.2	-19.2	3.6	7.1	-31.4*
N#C/C(=N\Nc1ccc(Cl)cc1)C(N)=S	-3.0	10.5	10.6	30.3*	-14.6
O=C(c1cnn(-c2ccc(F)cc2)c1-n1cccc1)N1CCN(c2cccc(Cl)c2)CC1	-2.2	·	5.8	-0.3	-2.6
COc1ccc(C(C(=O)Nc2c(C)cccc2C)n2c(=O)c(-c3ccco3)nc3ccccc32)cc1 (stereo unspecified)	·	4.2	-12.2	·	·
CCOc1ccc(-n2cc(-c3ccccc3)c3c(NCc4ccc(F)cc4)ncnc32)cc1	4.5	·	0.2	2.6	11.8
COC(=O)c1c(NC(=O)/C(C#N)=C/c2ccccc2)sc2c1CCC2	-0.6	·	5.2	0.8	-6.1
COCCNC(=O)C1CCCN(C(=O)c2ccc3ccccc3n2)CC1 (stereo unspecified)	·	0.0	53.8*	·	·
COc1ccc(NC(=O)C(c2ccc(C)cc2)N(C)C(=O)/C=C\c2ccc3c(c2)OCO3)cc1 (stereo unspecified)	0.3	·	-6.0	5.1	-12.0
Nc1nn(-c2ccccc2)nc1C(=O)OCc1ccccc1	1.2	-64.6*	-13.7	2.1	-10.0
COCCN(Cc1ccccc1)C(=O)c1cccc(S(=O)(=O)N2CCN(Cc3ccccc3)CC2)c1	·	-2.7	3.8	·	·
CCOCCCNC(=O)C(c1ccc(Cl)cc1)N(Cc1cccs1)C(=O)CNC(C)=O (stereo unspecified)	-8.2	5.6	2.7	0.5	-10.0
COc1cc(/C=C2/SC(=S)N(Cc3ccccc3)C2=O)ccc1O	7.8	-61.2*	-19.3	102.3*	6.5
Cn1cc(-c2cc3n(n2)CCC(=O)N3CCCC(=O)NCc2ccccc2)c2ccccc21	-2.5	·	-17.2	2.0	8.1
COc1ccc2c(c1)CC(C(=O)Nc1cc(Cl)ccc1C)CO2 (stereo unspecified)	-3.5	·	67.5*	1.8	-6.5
O=C(CN1CCCC1)NC(c1ccccc1)c1ccccc1	-0.5	-7.8	-4.6	6.5	-2.8
